Sampled rows, rich in hits. Any-hit rate of the full collection: about 4%.
esBAF inh: SWI/SNF esBAF complex inhibition; mouse ES cells, Bmi1-luciferase knock-in reporter, 24 h; 100% = twice the neutral-well signal; reporter increase, % at 12.5 µM; 2% of 350,000 active; AID 602393; in the data active = activation above about 40%; inconclusive = no clear call, values can overlap the other calls;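 also: 0% = median of the plate's neutral control wells and 100% = double that signal; a rise in the Bmi1 reporter signal indicates esBAF inhibition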
TRPM1 prom inh: MITF TRPM1 promoter inhibition in SK-MEL-5 cells; 0.83% of 330,000 active; SK-MEL-5 TRPM1 promoter luciferase, 24 h; inhibition, % at 12.5 µM;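 active = mean inhibition across replicates of 60% or more, whatever share of single replicates reaches that level; inconclusive = some that reach 60%, reason not given; inactive = mean inhibition across replicates below 60%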
PAX8 inh HTS: PAX8 transcriptional activity inhibition | inhibition, % at 12.6 µM | AID 652154 | 1.2% of 360,000 active | RMG-I TPO-luciferase reporter, SteadyGlo, 24 h;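 active = mean replicate inhibition at least 60% with every replicate also reaching 60%; inconclusive = only one of the two criteria is met; inactive = mean below 60% and not all replicates reaching 60%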;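 also: luciferase light reporting Pax8 driven TPO promoter activity; plate controls were median of neutral control wells for no effect and mitoxantrone controls for full effect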
Wnt act: activates Wnt/beta-catenin signaling in a reporter cell assay | AID 743398 | 1.2% of 300,000 active | activator, plate reader | activation, % at 9.35 µM; in the data active = activation above about 30%, passing the limit was not always enough; inconclusive = no clear call, values can overlap the other calls;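 also: 0% = neutral control wells and 100% = positive control wells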
EWS-Fli block: EWS/Fli transcriptional activity inhibition | inhibition, % at 12.6 µM | A673 NR0B1-luciferase reporter, viability-normalised | 0.67% of 350,000 active | AID 651661;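 active = mean inhibition of at least 50% after viability correction, with every replicate also passing that limit; inconclusive = mean reaches 50% but only one of two replicates passes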;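 also: firefly luciferase signal divided by Alamar Blue viability fluorescence both relative to DMSO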
MITF TRPM1 HTS: increases MITF-driven TRPM1 promoter luciferase signal. SK-MEL-5 TRPM1-promoter luciferase, 24 h; % of positive control, neutral wells = 0. activation, % at 12.5 µM. 0.75% of 300,000 active;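 active = mean activation of at least 80% with every replicate also reaching 80%; inconclusive = mean reaches 80% but some replicate falls short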;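 also: 0% = neutral control wells and 100% = parthenolide positive control wells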
Numbers without * were called inactive; ? = inconclusive; nt = not tested or not shown.

SMILES	esBAF inh	TRPM1 prom inh	PAX8 inh HTS	Wnt act	EWS-Fli block	MITF TRPM1 HTS
O=C(Cc1ccncc1)NCC[C@H]1CC[C@@H](NC(=O)Nc2ccc(F)cc2)[C@@H](CO)O1	3	nt	5	nt	-2	nt
COc1ccccc1-c1cnc2c(c1)C(=O)N([C@@H](C)CO)C[C@@H](C)[C@@H](CN(C)CC1CCOCC1)O2	-6	nt	-20	nt	0	nt
COc1ccc(NC(=O)c2cccc(NC(=O)c3ccccc3)c2)cc1	41*	-43	-57	2	-58	nt
Oc1ccccc1-c1cc(-c2ccco2)[nH]n1	62*	-52	nt	nt	nt	44
Cc1ccccc1-c1ccc(C2[C@H]3CNC[C@@H]2N3S(=O)(=O)c2ccccc2)cc1 (some centres undefined)	nt	nt	18	nt	-6	nt
COCC(=O)Nc1ccc2c(c1)[C@H]1C[C@H](CC(=O)NCCN3CCCCC3)O[C@H](CO)[C@H]1O2	-4	nt	-4	nt	-1	nt
CO[C@H]1O[C@H](CO)[C@@H](OC(=O)Nc2ccccc2)[C@H](OC(=O)Nc2ccccc2)[C@H]1OC(=O)Nc1ccccc1	nt	nt	43	nt	-4	nt
CCN1[C@H](C(=O)Nc2ccccc2)[C@@H](CO)[C@@H]2Cn3c(ccc(-c4ccccc4)c3=O)[C@@H]21	2	nt	nt	nt	5	nt
CO[C@H]1CN(C)C(=O)c2ccc(NC(C)=O)cc2OC[C@H](C)N(CCc2ccccc2)C[C@H]1C	-1	nt	nt	nt	14	nt
Clc1cccc(-c2cc3nc(NCCOc4ccccc4)ccn3n2)c1	57*	nt	-24	11	-92	nt
Cc1ccc(N2CC(O)(c3cccs3)[N+]3=C2CCCC3)cc1 (centres undefined)	nt	2	5	-1	5	2
CC1CCC2(CC1)NC(=O)N(Cc1cccc(C(F)(F)F)c1)C2=O (centres undefined)	nt	-1	8	92*	-90	-6
Cc1ccc(N=c2c([N+](=O)[O-])nn(-c3ccccc3)n2O)c(C)c1	67*	-20	nt	-3	-57	21
CC(C)C#Cc1ccc2c(c1)O[C@@H](CN(C)C)[C@@H](C)CN([C@H](C)CO)S2(=O)=O	-6	nt	-10	nt	0	nt
Cn1nnnc1Sc1ncnc2scc(-c3ccc([N+](=O)[O-])cc3)c12	-30	98*	108*	-20	19	-97
CN1CCc2c(sc(NC(=O)c3ccc([N+](=O)[O-])o3)c2C(N)=O)C1	-43	86*	95*	-1	67*	-85
C[C@H](CO)N1C[C@H](C)[C@H](CN(C)Cc2ccc(C(=O)O)cc2)OCCCC[C@H](C)Oc2ccc(NS(=O)(=O)c3cccs3)cc2C1=O	-5	nt	3	nt	-9	nt
CN1/C(=C\C(=O)C[n+]2ccc3ccccc3c2)C(C)(C)c2ccccc21	nt	?	78*	-1	42	-59
Cc1cc(/C=N/Nc2ncnc(N)c2[N+](=O)[O-])c(C)n1-c1ccccc1	-79	81*	62*	-15	83*	-80
O=C(Nc1cccc(Cl)c1)Nc1cccc(Cl)c1	5	-45	-48	4	nt	46
Cc1ccc(-c2ccc([C@@H]3[C@@H]4CN(Cc5ccccc5F)C[C@H]3N4)cc2)cc1	nt	nt	89*	nt	-12	nt
CCOc1ccccc1/C=N/Nc1ccccc1[N+](=O)[O-]	54*	-69	nt	nt	nt	72
C/C=C/COC(=O)c1[nH]c2c(c1C)C(=O)CC(c1ccco1)C2 (centres undefined)	-40	nt	44	-17	44	nt
Cc1ccc(-n2c(C)nc3ccsc3c2=O)cc1	-5	1	10	1	-7	1
COc1cc(Nc2ncc3c(n2)CCN(C(=O)Nc2ccc(C(C)C)cc2)C3)cc(OC)c1OC	-1	nt	65*	-2	1	nt
SMILES	esBAF inh	TRPM1 prom inh	PAX8 inh HTS	Wnt act	EWS-Fli block	MITF TRPM1 HTS
C[C@H](O)C#Cc1ccc2c(c1)O[C@H](CN(C)Cc1ccc(-c3ccccc3)cc1)[C@@H](C)CN([C@H](C)CO)S2(=O)=O	8	nt	80*	nt	49	nt
COc1ncnc2c1oc1ccccc12	60*	-17	-12	16	-89	23
CC(=O)Nc1ccc(-c2csc(Nc3ncccn3)n2)cc1	20	-57	-81	33*	-131	58
COc1cc(NC(=O)c2cccs2)ccc1NC(=O)c1ccco1	92*	-90	-152	59*	nt	92*
COc1cc(Cl)c(NC2=CC(=O)C(=O)c3ccccc32)c(OC)c1	-65	96*	95*	0	5	-96
C[C@H](NC(=O)C[C@@H]1C[C@@H]2c3cc(NC(=O)Nc4ccc(C(F)(F)F)cc4)ccc3O[C@@H]2[C@@H](CO)O1)c1ccccc1	-6	nt	107*	nt	2	nt
CCN(CC)c1ccc2cc(C(=O)c3cccs3)c(=O)oc2c1	72*	nt	-107	0	-121	nt
COc1cccc(CNC(=O)C[C@@H]2C=C[C@H](NS(=O)(=O)c3ccccc3OC)[C@H](CO)O2)c1	0	nt	-3	nt	0	nt
COc1cccc(C2=NC(C)(C)NC(c3ccccc3O)C2)c1 (centres undefined)	nt	-14	nt	nt	nt	14
Cn1c(C(=O)NCCc2c[nH]c3ccccc23)cc2sccc21	74*	-103	-110	13	-78	101*
c1ccc2c(c1)oc1c(Nc3ccc4c(c3)OCO4)ncnc12	44*	-39	nt	33*	nt	42
O=C(NCCc1ccccc1)c1ccc(NC(=O)C2CC2)cc1	45*	-61	-99	10	-55	59
O=C(COc1ccccc1F)NNC(=O)c1ccc2c(=O)n3c(nc2c1)CCC3	-3	10	6	0	-7	-12
Cc1cc(C(=O)CCl)c(C)n1CCc1ccc(Cl)cc1	0	78*	3	-2	23	-75
COc1cc(O)c2c(c1)oc(=O)c1c3cc(O)c(O)cc3oc21	nt	nt	20	nt	56*	nt
O=C1NC(Cc2ccc(O)cc2)c2nc3ccc(Br)cc3c(=O)n2-c2cc3ccccc3cc21 (centres undefined)	37	nt	?	-9	27	nt
CC(=O)Nc1nc(-c2ccc([N+](=O)[O-])cc2)cs1	nt	-18	-31	2	-24	16
C[C@H]1CN([C@@H](C)CO)C(=O)Cc2cc(NS(=O)(=O)c3ccccc3)ccc2O[C@@H]1CN(C)C(=O)Nc1ccc2c(c1)OCO2	33	nt	-18	nt	-13	nt
COC(=O)[C@H]1[C@@H](O)[C@@]2(O)c3c(OC)cc(OC)cc3O[C@@]2(c2ccc(OC)cc2)[C@@H]1c1ccc(F)cc1	nt	nt	98*	-27	39	nt
C[C@H]1CCCCO[C@H](CN(C)C(=O)c2ccncc2)[C@@H](C)CN([C@@H](C)CO)C(=O)c2cc(NS(=O)(=O)c3cccs3)ccc2O1	-7	nt	-15	nt	-7	nt
O=c1cc(-c2ccccc2Cl)oc2cc(O)cc(O)c12	58*	-42	-111	-2	-36	40
COc1ccc(Cc2nc3ccc(C(=O)N(C)CCn4ccnc4)cc3o2)cc1OC	48*	-5	-51	20	-60	9
C[C@H](CO)N1C[C@H](C)[C@H](CN(C)S(=O)(=O)c2ccc(Cl)cc2)Oc2c(NC(=O)Nc3ccc(F)cc3)cccc2C1=O	5	nt	91*	nt	2	nt
CCOCC(=O)Nc1nc2ccc(OC)cc2s1	nt	-82	nt	nt	nt	?
Cn1nnnc1Sc1ncnc2scc(-c3cccc4c3sc3ccccc34)c12	-3	51	88*	-4	11	-48
Cc1ccc2c(c1)[C@H]1[C@H](CO2)[C@H](c2ccccc2)[C@]2(C)C(=O)Nc3ccccc3C(=O)N12	-6	20	45	-2	57*	-21
O=C(NCC1CCCO1)C(c1cccnc1)N(C(=O)Cc1cccs1)c1ccccc1 (centres undefined)	69*	-55	nt	18	3	49
C[C@H](CO)N1C[C@H](C)[C@H](CN(C)S(=O)(=O)c2ccc(F)cc2)OCCCC[C@H](C)Oc2ccc(NS(=O)(=O)c3cccs3)cc2C1=O	7	nt	30	nt	-8	nt
